We go through 50 compounds from PubChem BioAssay AID588342 (National Center for Advancing Translational Sciences (NCATS), 2011).

About 25,000 (6.9%) of roughly 360,000 compounds were called active. Entries that show only a call come without a potency. Not shown: some 9% with an inconclusive outcome. The call rests on the fitted dose curve; in most records, active means well fitted inhibition curve with a large enough effect; inconclusive means small, poorly fitted or top-dose-only effect; inactive means flat fitted curve, though single readings scatter. Many of the other results were omitted from the sample, so actives are more common in it than they were.

Sequence of Luciferin 4-monooxygenase (Photinus pyralis) (P08659 whole entry, looked up): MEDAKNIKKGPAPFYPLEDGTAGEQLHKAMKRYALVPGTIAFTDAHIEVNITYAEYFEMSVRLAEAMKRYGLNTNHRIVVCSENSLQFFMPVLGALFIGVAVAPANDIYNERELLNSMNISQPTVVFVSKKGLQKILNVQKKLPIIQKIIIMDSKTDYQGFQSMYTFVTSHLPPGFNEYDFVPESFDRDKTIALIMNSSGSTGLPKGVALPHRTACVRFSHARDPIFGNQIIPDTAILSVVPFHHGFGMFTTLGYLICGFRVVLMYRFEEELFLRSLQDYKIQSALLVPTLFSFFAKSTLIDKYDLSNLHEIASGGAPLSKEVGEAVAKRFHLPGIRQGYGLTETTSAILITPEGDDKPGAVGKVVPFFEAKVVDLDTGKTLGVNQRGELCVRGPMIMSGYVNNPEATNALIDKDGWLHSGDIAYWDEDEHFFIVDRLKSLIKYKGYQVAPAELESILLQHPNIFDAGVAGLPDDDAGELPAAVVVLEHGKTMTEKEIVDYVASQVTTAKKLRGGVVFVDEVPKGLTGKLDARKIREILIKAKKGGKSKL

The test concerns the target Luciferin 4-monooxygenase (Photinus pyralis) (UniProt P08659). Put plainly: qHTS profiling assay for firefly luciferase inhibitor/activator using purifed enzyme and Km concentrations of substrates (counterscreen for miR-21 project). Further: nearly all actives have a fitted effect of over 55% in size. Conditions: purified FLuc, luminescence inhibition; series mostly up to 57.5 µM. The source says:
MLPCN Grant: 1 R21 NS059478-01 (miR-21 grant) Assay Provider: NCGC NCGC Assay Overview: Firefly (Photinus pyralis) luciferase is one of the most commonly used transcriptional reporters for a number of reasons. It is considered one of the more dynamically responsive reporters -that is, responsive to changes in reporter transcription - as it requires no post-translational modifications and is enzymatically active directly after protein synthesis (Wood, 1998). Additionally, the half-life of the luciferase protein is short relative to other reporter-gene products (Wood, 1995). Whereas reporters with long half-lives potentially allow for increased signal due to accumulation of reporter-gene product, once accumulated in the cell, dynamic changes in reporter-gene expression may be difficult to detect(Fan and Wood, 2007; Almond et al., 2004). It has been shown that wild-type P. pyralis luciferase has a half-life of approximately […] hours in mammalian cells (Thompson et al., 1991). Firefly luciferase reporter-gene assays are also generally considered one of the most sensitive assay types (Wood, 1995; Wood, 1998). Although light produced in a bioluminescence reaction is of lower intensity than that produced during fluorescence emission, this is offset by little to no background light inherent to luminescent assays. Thus the luciferase reporter can be expressed at much lower levels than fluorescent proteins while still providing robust signal. # However, it was initially observed, in 1991, by Thompson et al., that compounds that resemble the substrates of firefly luciferase (FLuc) can act as competitive inhibitors of the enzyme, and that these compounds, upon interaction with luciferase in the cell, can actually stabilize the protein and increase its half-life. Accumulated intracellular FLuc protein can be measured as an increase in luminescence signal, upon addition of detection reagents (which contain high concentrations of FLuc substrates) commonly used in high-throughput screening. In cell-based reporter gene assays that use FLuc as the reporter gene to quantitate the potential influence of a given compound against the target biology, this apparent increase in luminescence can mistakenly be interpreted as identification of a compound that is active against the target of interest. This is the case for the miR-21 FLuc reporter gene assay used to identify inhibitors of the miR-21 pathway (PubChem AID 2289) - compounds of interest will inhibit miR-21 biogenesis/expression or activity, and are identified by causing an increase in luminescence, due to increased FLuc translation. However, FLuc inhibitory compounds that stabilize the FLuc protein will give an identical read-out, making it difficult to distinguish compounds that are active against the target from those active against FLuc. Previous profiling work to determine the prevalence of compounds that affect FLuc enzymatic activity (PubChem AID 411) identified that ~3% of the MLSMR library (then at ~72K) inhibited FLuc. […] Since the MLSMR had grown to ~350K compounds, and since it was expected that a significant percentage of compounds found active in the miR-21 FLuc assay would be FLuc inhibitors, the library was screened for activity against FLuc using a biochemical assay of purified FLuc and KM concentrations of FLuc substrates (D-luciferin and ATP).
NCGC Assay Protocol Summary: Reagents: 50mM Tris acetate, pH 7.5; 10mM Mg acetate; 10uM D-luciferin (Sigma #L9504); 10uM ATP; 0.01% Tween-20; 0.05% BSA; 10nM P. pyralis luciferase (Sigma #L9506) Control compounds used were two known firefly luciferase inhibitors (compounds (2) and (5) in Auld et al., 2010), and DMSO. […]
With `CCC1CCC2(CC1)NC(=O)N(CC(=O)Nc1ccc(OC)cc1)C2=O` (stereo not given), the Potency entry was “inactive”.

With `Cc1nn(-c2ccccc2)c(Cl)c1/C=N/NC(=O)c1nn(C)cc1[N+](=O)[O-]`, the Potency is 10.7 µM (active).

For `Cc1ccc(-n2nc3ccc(NC(=O)/C=C/c4ccco4)cc3n2)cc1C`, the Potency is 9.53 µM (active).

Take `Cc1ccc(S(=O)(=O)NCCNC(C)c2ccc(Br)cc2)cc1` (stereo not given): the Potency entry is “inactive”.

Take `CC(NC(=O)c1cccc(S(=O)(=O)N2CCc3ccccc3C2)c1)c1ccco1` (stereo not given): the Potency entry was “inactive”.

Turning to `COCCCNC(NC(=O)c1ccc(C)cc1)C(Cl)(Cl)Cl` (stereo not given), the Potency entry is “inactive”.

Consider `COc1ccc(-n2nc(C(=O)NCC(=O)Nc3cccc(C)n3)c3ccccc3c2=O)cc1`, for which the Potency result is “inactive”.

Take `Clc1ccc(-c2nnc(SCc3nc4ccccc4s3)o2)cc1`: the Potency was 19 µM (active).

For the compound `C/C(=N/NC(=O)C1COc2ccccc2O1)c1ccco1` (stereo not given), the Potency entry was “inactive”.

Take `CCOc1ccc(-c2nonc2NC(=O)c2oc3ccc(C)cc3c2C)cc1OCC`: the Potency result is “inactive”.

Take `Cc1ccc(OS(=O)Nc2cccc3nccnc23)cc1` (stereo not given): the Potency result was “inactive”.

For the compound `CCOC(=O)c1sc(NC(=O)C(CC)Sc2nccn2C)nc1C` (stereo not given), the Potency result was “inactive”.

On to `O=C(Nc1ccc(Cl)cn1)c1cnn2cccnc12`, for which the Potency was 7.57 µM (active).

For the compound `COc1ccc(CNC(=O)CC2Oc3ccc(C)cc3NC2=O)cc1` (stereo not given), the Potency result was “inactive”.

Turning to `CN1CCN(S(=O)(=O)c2cccc(C(=O)Nc3sccc3C#N)c2)CC1`, the Potency entry was “inactive”.

As to `COc1ccc(NC(=O)N2CCCn3nc(C)cc32)cc1OC`, the Potency result was “inactive”.

For `Cc1ccc(C)c(N2CCN(CCCNC(=O)Nc3ccc(Cl)cc3)CC2)c1`, the Potency result was “inactive”.

For `CNC(=S)NNC(=O)c1sccc1OCc1ccccc1`, the Potency entry is “inactive”.

Turning to `O=C1COc2ccc(C(=O)CSc3ccc(Br)cc3)cc2N1`, the Potency result is “inactive”.

On to `COc1ccc(Cc2nc3ccc(C(=O)NCc4ccccc4Cl)cc3o2)cc1`, for which the Potency entry is “inactive”.

In the case of `Cc1c(Cl)cccc1-c1ccc(CNCCCSc2nnnn2C)o1`, the Potency result was “inactive”.

With `CCOc1ccc(CC(=O)NCCc2csc3nc(-c4ccccc4F)nn23)cc1`, the Potency entry was “inactive”.

As to `NS(=O)(=O)c1ccc(NC(=O)C(=O)Nc2ccc3nc4n(c(=O)c3c2)CCCCC4)cc1`, the Potency result was “inactive”.

In the case of `Cc1cccc(NC(=O)CSc2nnc(-c3ccco3)o2)c1`, the Potency result is “inactive”.

`Cc1ccc(NS(=O)(=O)c2ccc3c(c2)CC(=O)N3)cc1Cl`: the Potency result was “inactive”.

In the case of `COc1cccc(C(=O)OCC(=O)c2[nH]c(C)c(C(C)=O)c2C)c1`, the Potency result is “inactive”.

For the compound `CC(C)OCCCn1c(SCC(=O)c2ccccc2)nc2c(sc3ccccc32)c1=O`, the Potency entry was “inactive”.

`N#Cc1ccc(OCc2nnc(-c3ccc([N+](=O)[O-])cc3)o2)cc1`: the Potency result is “inactive”.

Turning to `CCCN(CCC)CCCNC(=O)Cn1ncc2c3ccccc3n(Cc3ccccc3)c2c1=O`, the Potency result is “inactive”.

As for `CCCCCn1c(CCCNC(=O)c2ccccc2OC)nc2ccccc21`, the Potency result was “inactive”.

Turning to `O=C(Nc1nc2ccc(F)cc2s1)c1nc(SCc2ccccc2F)ncc1Cl`, the Potency result is “inactive”.

As for `O=C(CSc1nnc(-c2ccccc2O)o1)NC1CCCCC1`, the Potency result was “inactive”.

In the case of `O=C(O)C1CCCN1S(=O)(=O)c1ccc(Br)cc1` (stereo not given), the Potency result was “inactive”.

Regarding `Cc1cc(C)cc(NC(=O)C2CCCN2S(=O)(=O)c2cccc3cccnc23)c1` (stereo not given), the Potency entry was “inactive”.

As for `COc1ccc(NC(C)=O)cc1NC(=O)CN1CCN(c2ccc(F)cc2)CC1`, the Potency entry is “inactive”.

For the compound `CC(=O)N1CCN(c2ccccc2NC(=S)NC(=O)c2cc3ccccc3o2)CC1`, the Potency entry is “inactive”.

`COC(=O)c1ccc(CNC(=O)c2ccc3oc(C(C)C)nc3c2)cc1`: the Potency is 13.5 µM (active).

For the compound `CCN(CC)C(CNC(=O)CSc1nnnn1-c1cccc(F)c1)c1ccco1` (stereo not given), the Potency result is “inactive”.

For the compound `CN(c1cccc(NC(=O)Nc2ccc(Cl)cc2)c1)S(C)(=O)=O`, the Potency is 2.39 µM (active).

For the compound `COc1ccc(S(=O)(=O)NC(C)c2ccccc2)cc1C(=O)N1CCCCC1` (stereo not given), the Potency is 1.69 µM (active).

As for `O=c1c2c(nc3n1CCCCC3)sc1c(O)cccc12`, the Potency is 4.26 µM (active).

`O=C(/C=C/c1cccc([N+](=O)[O-])c1)OCC(=O)N1CCOCC1`: the Potency result is “inactive”.

With `Cc1ccc(Cl)cc1N1CCN(C(=O)c2cnc3c(-c4ccc(F)cc4)c(C)nn3c2C)CC1`, the Potency result was “inactive”.

Take `CCc1nn(CCCC(=O)NCc2ccccc2OC)c(=O)c2cc3occc3n12`: the Potency result was “inactive”.

Consider `O=C(c1ccc(Cl)nc1)N1CCN(S(=O)(=O)c2ccc3c(c2)OCCO3)CC1`, for which the Potency entry was “inactive”.

As for `CC(C)Cc1cc(C(=O)Nc2cc(Br)ccc2O)no1`, the Potency is 12 µM (active).

On to `COc1ccc(-n2ncc3c(N4CCc5ccccc54)ncnc32)cc1`, for which the Potency is 0.379 µM (active).

Take `Cn1c2ccccc2c(=O)c2c(=O)n(Cc3ccco3)c(COc3ccccc3)nc21`: the Potency entry is “inactive”.

Consider `O=C(CN1CCSc2ccccc21)N1CCN(c2ccccc2)CC1`, for which the Potency entry was “inactive”.

As for `COC(=O)c1ccc(N2CCOCC2)c(NC(=O)c2ccc3c(c2)OCCO3)c1`, the Potency entry is “inactive”.
